# According to PubChem BioAssay (EPA / NIEHS):
# Inconclusive results are not listed. The source made the active and inactive calls. How the source made its calls, unless noted: active means hit-call score of the fitted dose curve at least 0.9, where 1 is the maximum; inconclusive means response in the unintended direction; inactive means score below 0.9.
# What was measured:
# [1] = target: Nuclear receptor subfamily 1 group I member 2 (Homo sapiens) (UniProt O75469); assay: ATG_PXR_TRANS: Attagene TRANS-FACTORIAL HepG2 Assay for human Pregnane X Receptor (PXR) (AID 2283008)
# Sequence of Nuclear receptor subfamily 1 group I member 2 (Homo sapiens) (O75469 whole entry, looked up, the tested form may be a part): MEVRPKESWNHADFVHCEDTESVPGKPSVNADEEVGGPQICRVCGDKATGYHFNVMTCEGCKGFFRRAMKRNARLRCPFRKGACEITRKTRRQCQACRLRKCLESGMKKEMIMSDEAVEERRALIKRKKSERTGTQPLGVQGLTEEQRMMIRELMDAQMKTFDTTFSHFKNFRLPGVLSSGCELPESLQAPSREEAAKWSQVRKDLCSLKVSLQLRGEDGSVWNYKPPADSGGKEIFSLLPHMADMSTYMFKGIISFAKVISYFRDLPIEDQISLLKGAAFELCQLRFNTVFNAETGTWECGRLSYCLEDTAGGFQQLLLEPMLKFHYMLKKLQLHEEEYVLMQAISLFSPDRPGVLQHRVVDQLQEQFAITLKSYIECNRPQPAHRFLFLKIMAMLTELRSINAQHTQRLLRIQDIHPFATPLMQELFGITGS
# Outline: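 Trans-factorial format: exogenous NR-Gal4 fusion activity, not endogenous factor, in transfected human HepG2 liver cells. After 24 h dosing, RNA isolated, reverse-transcribed, amplified and resolved by capillary electrophoresis; induction scored versus DMSO.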
# [2] = target: human RAR-related Orphan Receptor gamma (RORg), RORC (gene 6097) (UniProt P51449); assay: ATG_RORg_TRANS: Attagene TRANS-FACTORIAL HepG2 Assay for human RAR-related Orphan Receptor gamma (RORg) (AID 2283011)
# Sequence of human RAR-related Orphan Receptor gamma (RORg), RORC (gene 6097) (P51449 whole entry, looked up, the tested form may be a part): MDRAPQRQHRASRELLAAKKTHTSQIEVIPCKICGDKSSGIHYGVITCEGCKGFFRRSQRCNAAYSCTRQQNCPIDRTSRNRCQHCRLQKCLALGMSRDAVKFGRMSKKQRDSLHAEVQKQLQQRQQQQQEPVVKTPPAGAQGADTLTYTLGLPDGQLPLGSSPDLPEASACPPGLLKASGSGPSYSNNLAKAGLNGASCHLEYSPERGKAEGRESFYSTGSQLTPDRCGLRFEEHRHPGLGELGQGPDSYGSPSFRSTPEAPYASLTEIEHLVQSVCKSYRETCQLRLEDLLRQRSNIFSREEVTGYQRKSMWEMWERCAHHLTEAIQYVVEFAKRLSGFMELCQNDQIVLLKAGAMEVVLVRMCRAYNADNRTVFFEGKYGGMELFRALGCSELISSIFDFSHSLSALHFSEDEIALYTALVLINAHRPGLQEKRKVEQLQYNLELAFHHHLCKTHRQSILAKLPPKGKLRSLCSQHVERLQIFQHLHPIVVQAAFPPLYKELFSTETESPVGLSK
# Outline: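 Chimeric RORg-Gal4 transactivation in transfected HepG2; 24 h exposure; RT-PCR/capillary electrophoresis readout of reporter mRNA, DMSO baseline.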
# [3] = target: Peroxisome proliferator-activated receptor gamma (Homo sapiens) (UniProt P37231); assay: ATG_PPARg_TRANS: Attagene TRANS-FACTORIAL HepG2 Assay for human Peroxisome Proliferator-activated Receptor-gamma (PPARg) (AID 2283007)
# Sequence of Peroxisome proliferator-activated receptor gamma (Homo sapiens) (P37231 whole entry, looked up, the tested form may be a part): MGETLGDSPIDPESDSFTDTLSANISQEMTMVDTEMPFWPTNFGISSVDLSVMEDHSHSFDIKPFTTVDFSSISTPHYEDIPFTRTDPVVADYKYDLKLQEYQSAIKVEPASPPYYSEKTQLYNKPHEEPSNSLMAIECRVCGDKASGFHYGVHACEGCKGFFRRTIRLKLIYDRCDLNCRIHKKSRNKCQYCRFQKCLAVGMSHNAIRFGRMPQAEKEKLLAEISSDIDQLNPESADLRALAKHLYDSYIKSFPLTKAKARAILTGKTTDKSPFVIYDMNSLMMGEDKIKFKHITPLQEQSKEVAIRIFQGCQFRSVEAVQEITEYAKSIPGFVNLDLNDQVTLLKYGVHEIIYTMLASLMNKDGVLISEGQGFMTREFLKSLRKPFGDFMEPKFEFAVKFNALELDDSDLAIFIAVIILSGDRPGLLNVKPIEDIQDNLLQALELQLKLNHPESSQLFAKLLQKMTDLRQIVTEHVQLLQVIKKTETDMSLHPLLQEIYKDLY
# Outline: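 Read-out: reporter mRNA induction, detected by fluorescence after RT-PCR and capillary electrophoresis. Transiently transfected human HepG2 liver cells carrying a chimeric NR-Gal4 construct were dosed for 24 h; activity was fitted upward relative to DMSO.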
# [4] = target: human Retinoic Acid Receptor gamma (RARg), RARG (gene 5916) (UniProt P13631); assay: ATG_RARg_TRANS: Attagene TRANS-FACTORIAL HepG2 Assay for human Retinoic Acid Receptor gamma (RARg) (AID 2283009)
# Sequence of human Retinoic Acid Receptor gamma (RARg), RARG (gene 5916) (P13631 whole entry, looked up, the tested form may be a part): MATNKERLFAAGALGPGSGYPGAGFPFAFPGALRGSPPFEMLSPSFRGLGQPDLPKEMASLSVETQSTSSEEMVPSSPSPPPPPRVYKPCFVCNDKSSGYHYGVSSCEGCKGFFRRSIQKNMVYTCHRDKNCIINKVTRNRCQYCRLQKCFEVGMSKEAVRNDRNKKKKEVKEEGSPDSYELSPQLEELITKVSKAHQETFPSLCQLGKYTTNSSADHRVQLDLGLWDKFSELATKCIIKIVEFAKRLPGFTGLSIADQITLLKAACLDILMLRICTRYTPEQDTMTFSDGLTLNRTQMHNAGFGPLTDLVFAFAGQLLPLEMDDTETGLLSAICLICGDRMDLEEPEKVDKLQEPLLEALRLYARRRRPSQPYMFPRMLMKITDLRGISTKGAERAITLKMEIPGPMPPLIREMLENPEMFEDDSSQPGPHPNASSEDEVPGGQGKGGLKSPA
# Outline: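 Readout: reporter transcript levels via RT-PCR, 6-FAM primer-extension labelling, HpaI digestion and capillary electrophoresis. Cells: HepG2 carrying transfected RARg-GAL4 chimera plus UAS reporter set. Dosing 24 h; DMSO negative control.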
# [5] = target: Retinoic acid receptor alpha (Homo sapiens) (UniProt P10276); assay: ATG_RARa_TRANS: Attagene TRANS-FACTORIAL HepG2 Assay for human Retinoic Acid Receptor alpha (RARa) (AID 2283005)
# Sequence of Retinoic acid receptor alpha (Homo sapiens) (P10276 whole entry, looked up, the tested form may be a part): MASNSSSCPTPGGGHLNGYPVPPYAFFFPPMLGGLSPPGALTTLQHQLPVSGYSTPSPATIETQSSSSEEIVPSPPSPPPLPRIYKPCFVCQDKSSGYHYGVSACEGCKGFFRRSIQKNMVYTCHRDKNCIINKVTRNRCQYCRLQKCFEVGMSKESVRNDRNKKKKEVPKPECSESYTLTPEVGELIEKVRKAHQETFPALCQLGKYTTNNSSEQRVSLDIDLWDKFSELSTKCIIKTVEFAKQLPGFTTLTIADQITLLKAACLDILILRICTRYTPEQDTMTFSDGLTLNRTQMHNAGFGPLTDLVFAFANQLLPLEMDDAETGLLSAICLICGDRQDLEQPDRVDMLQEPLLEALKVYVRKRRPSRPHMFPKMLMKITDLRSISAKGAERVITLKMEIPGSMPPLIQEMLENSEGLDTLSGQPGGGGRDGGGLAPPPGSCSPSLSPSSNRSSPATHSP
# Outline: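 Reporter transcripts, measured by RT-PCR with fluorescent labeling and capillary electrophoresis after 24 h dosing, reflect activity of an exogenous human RARa–GAL4 fusion in transiently transfected HepG2. Fitted for increase relative to DMSO.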
# [6] = target: human RAR-related Orphan Receptor beta (RORb), RORB (gene 6096) (UniProt Q92753); assay: ATG_RORb_TRANS: Attagene TRANS-FACTORIAL HepG2 Assay for human RAR-related Orphan Receptor beta (RORb) (AID 2283010)
# Sequence of human RAR-related Orphan Receptor beta (RORb), RORB (gene 6096) (Q92753 whole entry, looked up, the tested form may be a part): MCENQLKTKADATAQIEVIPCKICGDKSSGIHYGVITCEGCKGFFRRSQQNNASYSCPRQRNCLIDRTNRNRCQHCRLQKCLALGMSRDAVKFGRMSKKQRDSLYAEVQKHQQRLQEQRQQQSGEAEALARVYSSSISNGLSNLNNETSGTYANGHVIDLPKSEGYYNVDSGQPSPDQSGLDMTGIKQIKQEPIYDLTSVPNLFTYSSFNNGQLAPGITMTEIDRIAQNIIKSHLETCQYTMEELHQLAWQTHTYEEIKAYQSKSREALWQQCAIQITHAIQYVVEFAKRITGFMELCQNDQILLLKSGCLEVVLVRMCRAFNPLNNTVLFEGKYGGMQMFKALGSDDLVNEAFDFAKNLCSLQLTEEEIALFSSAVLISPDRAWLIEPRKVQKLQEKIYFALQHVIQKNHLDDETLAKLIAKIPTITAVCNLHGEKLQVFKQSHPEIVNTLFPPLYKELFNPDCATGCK
# Outline: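 HepG2, transient MRTU transfection (GAL4-UAS reporters, exogenous NR-Gal4 chimeras); 24 h compound exposure; total RNA → RT-PCR → 6-FAM primer extension → HpaI digest → CE fluorescence. Positive direction vs DMSO baseline.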
# [7] = read-out: Intercellular Adhesion Molecule 1 (ICAM1), ICAM1 (gene 3383); assay: BSK_3C_ICAM1: BioMAP Diversity Plus: 3C Assay for Intercellular Adhesion Molecule 1 (ICAM1) Biomarker Activity (AID 2283003; active means hit-call score of the fitted dose curve at least 0.9, where 1 is the maximum; inactive means score below 0.9); details: primary human endothelial cells (HUVEC); actives raise or lower the signal
# Outline: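 ELISA read-out of ICAM-1; HUVEC (primary human), 3C system, 24 h post-dosing; bidirectional fit vs DMSO baseline.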
# [8] = BSK_3C_Proliferation: Cell Proliferation Assessment in the BioMAP Diversity Plus: 3C Assay (AID 2283006; active means hit-call score of the fitted dose curve at least 0.9, where 1 is the maximum; inactive means score below 0.9); details: primary human endothelial cells (HUVEC)
# Outline: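 HUVEC, sub-confluent; 48 h chemical exposure; 10% TCA fix, 0.1% SRB stain, A560 total protein. Gain or loss of signal fitted both directions vs DMSO control.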
smiles,measurement,setting,value
O=C1C(c2[nH]c3ccc(S(=O)(=O)O)cc3c2O)=Nc2ccc(S(=O)(=O)O)cc21,outcome,[1],inactive
same,outcome,[2],inactive
CCCCCNCCCCC,outcome,[3],inactive
same,outcome,[1],inactive
same,outcome,[4],inactive
CN(C)CCCN,outcome,[3],inactive
same,outcome,[1],inactive
C=O,outcome,[5],inactive
same,outcome,[1],inactive
same,outcome,[4],inactive
CC[C@]12CCCN3CCc4c(n(c5ccccc45)[C@@](O)(C(=O)OC)C1)[C@@H]32,AC50,[1],2.99 µM (active)
CC(=O)OCC=Cc1ccccc1,AC50,[3],9.38 µM (active)
same,outcome,[1],inactive
same,outcome,[2],inactive
CC(C)(CO)[N+](=O)[O-],outcome,[3],inactive
same,outcome,[1],inactive
same,outcome,[6],inactive
CC(=O)[O][Al][O]C(C)=O,outcome,[1],inactive
same,outcome,[6],inactive
CC(=O)C=CC1=C(C)CCCC1(C)C,AC50,[3],14.1 µM (active)
same,AC50,[1],1.02 µM (active)
CO[Si](CCCn1c(=O)n(CCC[Si](OC)(OC)OC)c(=O)n(CCC[Si](OC)(OC)OC)c1=O)(OC)OC,outcome,[3],inactive
same,outcome,[1],inactive
COc1ccc(NC(=O)CC(C)=O)cc1,outcome,[3],inactive
same,outcome,[1],inactive
CCCCCCCCCOC(C)=O,outcome,[3],inactive
same,outcome,[1],inactive
CNCCO,outcome,[3],inactive
same,outcome,[1],inactive
Cc1cccc(C)c1[N+](=O)[O-],outcome,[5],inactive
same,outcome,[1],inactive
same,outcome,[4],inactive
same,outcome,[6],inactive
same,outcome,[2],inactive
C=CC(C)(C)O,outcome,[3],inactive
same,outcome,[1],inactive
Cc1ccc(C(=O)O)o1,outcome,[1],inactive
same,outcome,[2],inactive
CCCCCCOC(=O)CCCCC,outcome,[5],inactive
same,outcome,[3],inactive
same,outcome,[1],inactive
same,outcome,[4],inactive
same,outcome,[6],inactive
CC(C)(C)c1cc(CCC(=O)NN)cc(C(C)(C)C)c1O,outcome,[1],inactive
CN1Cc2c(N)cccc2C(c2ccccc2)C1 (stereo unspecified),outcome,[5],inactive
same,outcome,[3],inactive
same,outcome,[1],inactive
same,outcome,[4],inactive
COC(=O)c1ccc(C)cc1,outcome,[7],inactive
same,outcome,[8],inactive
same,AC50,[1],9.06 µM (active)
same,outcome,[6],inactive
COc1c(Cl)c(Cl)c(Cl)c(Cl)c1Cl,AC50,[1],10.3 µM (active)
CCCCCCCCCCCCCCCCCC(=O)OCC(CC)CCCC (stereo unspecified),outcome,[7],inactive
same,outcome,[8],inactive
same,outcome,[6],inactive
C=C(C)C(=O)NCCCN(C)C,outcome,[1],inactive
same,outcome,[6],inactive
CC1(C)OC[C@@H]2O[C@@]3(C(=O)O)OC(C)(C)O[C@H]3[C@@H]2O1,outcome,[5],inactive
same,outcome,[1],inactive
same,outcome,[2],inactive
